Results on eight compounds are retold here after PubChem BioAssay.

Unmarked numbers belong to inactive results. No rule for the calls is given here.

The assay concerns Aerobactin synthetase IucA (Klebsiella pneumoniae hvKP1). The experiment in a line: IucA enzyme inhibition, primary screen, biochemical, Spectrum library (AID 1346200).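 Also: 100% = wells without compound and 0% = wells lacking enzyme.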 Conditions: malachite green pyrophosphate, A620, at 8 µM, active compounds read low.
As to `CC12CCCC(O)(C1)C1CC(C)(C)C1CC2` (stereo not drawn), the activity remaining is 91.8%.

As to `Cc1ccnc(NS(=O)(=O)c2ccc(N)cc2)n1`, the activity remaining is 122%. The figure for `O=C(O)c1ccc(S(=O)(=O)N(Cl)Cl)cc1` is 113%; for `COC(=O)[C@]1(C)CC[C@]2(C)CC[C@]3(C)C4=CCc5c(cc(O)c(O)c5C)[C@]4(C)CC[C@@]3(C)C2C1` (stereo partly drawn) it is 106%. The value for `CCCc1ncc(C[n+]2ccccc2C)c(N)n1` was 111%. Regarding `Nc1nc(/C(=C/CC(=O)O)C(=O)N[C@@H]2C(=O)N3C(C(=O)O)=CCS[C@H]23)cs1`, the activity remaining is 117%. The value for `COc1c2ccoc2nc2c(OC)c(OCC(O)C(C)(C)O)ccc12` (stereo not drawn) was 98%; that for `C#C[C@]1(O)CCC2C3CCC4=Cc5oncc5C[C@]4(C)C3CC[C@@]21C` (stereo partly drawn) was 120%.
